Assay results: PubChem BioAssay (EPA / NIEHS)
Active and inactive are the calls of the source. Rule for the calls: active = hit-call score of the fitted dose curve at least 0.9, where 1 is the maximum; inactive = score below 0.9.

Target: Myc proto-oncogene protein (Homo sapiens) (UniProt P01106)
Assay: ATG_Myc_CIS: Attagene CIS-FACTORIAL HepG2 Assay for human Myelocytomatosis (Myc) Proto-Oncogene Transcription Factor (AID 2282990)
Conditions: HepG2, Attagene cis-reporter transcription factor activity; actives raise or lower the signal
Procedure: ATG_CIS is a cell-based, multiplexed-readout assay that uses HepG2, a human liver cell line, with measurements taken at 24 hours after chemical dosing in a 24-well plate.ATG_Myc_CIS is one of 52 assay component(s) measured or calculated from the ATG_CIS assay. It is designed to make measurements of mRNA induction, a form of inducible reporter, as detected with fluorescence intensity signals by Reverse transcription polymerase chain reaction (RT-PCR) and Capillary electrophoresis technology.Data from the assay component ATG_Myc_CIS was analyzed into 1 assay endpoint. This assay endpoint, ATG_Myc_CIS, was analyzed with bidirectional fitting relative to DMSO as the negative control and baseline of activity. Using a type of inducible reporter, measures of mRNA for gain or loss-of-signal activity can be used to understand the reporter gene at the transcription factor-level as they relate to the gene MYC. Furthermore, this assay endpoint can be referred to as a primary readout, because this assay has produced multiple assay endpoints where this one serves a reporter gene function. To generalize the intended target to other relatable targets, this assay endpoint is annotated to the dna binding intended target family, where the subfamily is basic helix-loop-helix leucine zipper.
Human liver HepG2 cells are transiently transfected with multiple reporter transcription units (MRTUs) in 6-well plates using FuGene 6 reagent (Roche; 3 ml FuGene/1 mg DNA). The MRTU constructs are regulated by a cis-regulating element (promoter). […] A major difference between the CIS and TRANS system is that in CIS activities of endogenous TFs are measured, whereas the TRANS assay evaluates changes in activities of exogenous, chimeric NR-Gal4 proteins. […] At the end of 24 hour incubation, total RNA was isolated using TriZol reagent (Invitrogen). The isolated RNA is then reverse-transcribed using oligo(dT) primer and Mo-MLV reverse transcriptase (Invitrogen) with DNAse I (Ambion) treatment for 30 min. The one-tenth of the produced cDNA was amplified by PCR using Taq DNA polymerase (Invitrogen) and two reporter sequence-specific primers. The PCR products were fluorescently labeled by primer extension with 6-arboxyfluorescein (6-FAM) 5'-labeled reporter sequence-specific primer (2 min at 95 C, 20 s at 68 C and 10 min at 72 C) and these products were digested with 5U of HpaI (New England Biolabs) for 2h at 37 C. The fragments were purified using Qiaquick PCR columns (Qiagen), analyzed on an ABI 3130xL genetic analyzer (Applied Biosystems) with peak positions identified by using a set of X-rhodamine (ROX)-labeled MapMarker1000 molecular weight standards (BioVentures). The raw capillary electrophoresis data was processed using Attagraph software (Attagene).

Chain of Myc proto-oncogene protein (Homo sapiens) (P01106 whole entry, looked up): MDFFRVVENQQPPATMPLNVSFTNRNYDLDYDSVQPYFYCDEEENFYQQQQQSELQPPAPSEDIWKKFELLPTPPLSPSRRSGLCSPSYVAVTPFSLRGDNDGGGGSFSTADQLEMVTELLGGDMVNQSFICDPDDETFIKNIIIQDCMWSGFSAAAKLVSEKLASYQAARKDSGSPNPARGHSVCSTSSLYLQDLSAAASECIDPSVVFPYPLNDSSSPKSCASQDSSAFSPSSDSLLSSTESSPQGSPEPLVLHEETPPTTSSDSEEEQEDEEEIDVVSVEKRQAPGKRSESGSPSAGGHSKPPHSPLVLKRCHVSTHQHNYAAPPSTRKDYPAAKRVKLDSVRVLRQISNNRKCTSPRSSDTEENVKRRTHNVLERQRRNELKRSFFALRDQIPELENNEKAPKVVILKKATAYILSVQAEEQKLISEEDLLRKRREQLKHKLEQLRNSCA

Structure (SMILES) | outcome | AC50
C=CCOC(=O)c1ccccc1C(=O)OCC=C | inactive | –
CCOC(=O)CCC(=O)OCC | inactive | –
c1cc(-c2ccncc2)ccn1 | inactive | –
NC(=O)Cn1c(=O)cc(CCN2CCN(c3nccc4sccc34)CC2)c2ccc(F)cc21 | inactive | –
CCCCCCCCCCCCCCCC | inactive | –
Oc1ccc2c(c1)OC[C@@H](N1CCC(O)(c3ccc(F)cc3)CC1)[C@H]2O | inactive | –
COC(=O)c1ccc(O)cc1 | inactive | –
C[Si]1(C)O[Si](C)(C)O[Si](C)(C)O[Si](C)(C)O1 | inactive | –
COc1cc(-c2nc(NC(=O)c3cc4cc(C)cc(C)c4n3CC(=O)O)sc2CCC2CCCCC2)c(OC)cc1Cl | inactive | –
COCCOC[C@H](CC1(C(=O)NC2CCC(C(=O)O)CC2)CCCC1)C(=O)Oc1ccc2c(c1)CCC2 (stereo not given in full) | inactive | –
O=[N+]([O-])C(CO)(CO)CO | inactive | –
O=C(O)Cc1ccccc1Nc1c(Cl)cccc1Cl | inactive | –
CCCCCCCC=O | inactive | –
O=c1c(O)c(-c2ccc(O)c(O)c2)oc2cc(O)cc(O)c12 | inactive | –
Clc1cc(Cl)c(Cl)cc1Cl | inactive | –
CN1CCCC1=O | inactive | –
Cc1nc(C)nc(N2C[C@@H](C)N(c3ccnc([C@@H](C)O)n3)[C@@H](C)C2)n1 | inactive | –
CCCCCCCCCCCCCCCCCC(=O)O | inactive | –
COc1cc(S(=O)(=O)O)c(C)cc1N=Nc1c(O)ccc2cc(S(=O)(=O)O)ccc12 | inactive | –
CCCCCCCCCCC | inactive | –

Structure (SMILES) | outcome | AC50
CCCCN(CCCC)CCCC | inactive | –
O=C(N[C@@H](Cc1ccccc1)[C@@H](O)C(=O)N1C[C@@H](O)[C@@H](O)C1)c1cc2cc(Cl)ccc2[nH]1 | inactive | –
Cc1ccc2ncccc2c1 | inactive | –
Cc1cccc([N+](=O)[O-])c1C | inactive | –
CC(=O)OC/C=C(\C)CCC=C(C)C | inactive | –
Nc1ccc(S(=O)(=O)c2ccc(N)cc2)cc1 | inactive | –
CC1(C)NC(=O)NC1=O | inactive | –
NS(=O)(=O)c1cc2c(cc1Cl)NCNS2(=O)=O | inactive | –
Cc1ccccc1Cl | inactive | –
Nc1ccc2c(c1)C(=O)c1ccccc1C2=O | inactive | –
CCOC(=O)C(C)(C)Oc1ccc(Cl)cc1 | inactive | –
COc1ccc(C)cc1N | inactive | –
Cc1cc(NC(=O)C(=O)O)cc(C)c1Oc1ccc(O)c2c1CCC2 | inactive | –
CNC(=O)[C@H]1O[C@@H](n2cnc3c(NCc4cc(Cl)ccc4OCc4cc(C)no4)ncnc32)[C@H](O)[C@@H]1N | inactive | –
COc1cc(C=O)ccc1O | inactive | –
Cc1oc(-c2ccccc2)nc1CCOc1cccc2c1ccn2CCC(=O)O | inactive | –
CC(C)(C)c1cc(O)c(C(C)(C)C)cc1O | – | 114 µM (active)
CN1CCN(Cc2cc(-c3ccc4[nH]c(=O)oc4c3)co2)[C@@H](c2ccc(F)cc2)C1 | inactive | –
CCCCCCCCCCCCCO | inactive | –
CC(=O)Oc1ccccc1C(=O)O | inactive | –
